Test [1] can be described thus: APR_HepG2_CellCycleArrest_24hr: Apredica 24-hour HepG2 Assay for Cell Cycle Arrest (AID 2282905).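 Further: cell cycle arrest scored as ratio of 2N to 4N nuclear DNA content.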 To be noted: imaging, actives raise or lower the signal. The method, boiled down: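 HepG2 cells were exposed to compounds at 0.39–200 uM (ten concentrations, duplicate) in 0.5% v/v DMSO for 24 hr. After formaldehyde fixation and Triton permeabilization, Hoechst 33342-stained nuclei were imaged at 20x; DNA content was quantified, with bidirectional fitting against DMSO.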

A short description of test [2]: APR_HepG2_NuclearSize_24hr: Apredica 24-hour HepG2 Assay for Nuclear Size (AID 2282907). The note with it: high-content imaging, actives raise or lower the signal. The method, boiled down: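 HepG2 human liver cells were exposed for 24 hr to compounds at 0.39–200 uM (ten concentrations, duplicate) in 0.5% v/v DMSO. They were then formaldehyde-fixed, Triton-permeabilized and Hoechst 33342-stained, and nuclear diameter was imaged at 20x. Bidirectional fits were made against DMSO.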

A short description of test [3]: APR_HepG2_CellLoss_24hr: Apredica 24-hour HepG2 Assay for Cell Loss (AID 2282908).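 On AC50: fit in both directions so a hit may be cell loss or gain.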 The note with it: high-content imaging. A digest of the protocol: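 Compounds were tested at 0.39–200 uM in duplicate with 0.5% v/v DMSO final. Cells were then fixed in 3.7% formaldehyde, Hoechst 33342 nuclei were imaged at 20x by HCS, and cell number was fitted bidirectionally against DMSO.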

Test [4] in a line: APR_HepG2_MicrotubuleCSK_24hr: Apredica 24-hour HepG2 Assay for Microtubule CSK Stabilty (AID 2282909). The note with it: HepG2 microtubule cytoskeleton imaging, actives raise or lower the signal. A digest of the protocol: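 HepG2 cells exposed 24 h to compounds at 0.39–200 uM (duplicate, 0.5% v/v DMSO final), then fixed, permeabilized and immunostained for alpha-tubulin with Hoechst 33342. Cytoskeleton imaged at 20x; bidirectional fit versus DMSO baseline.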

A short description of test [5]: APR_HepG2_MitoticArrest_24hr: Apredica 24-hour HepG2 Assay for Mitotic Arrest (AID 2282910). The note with it: high-content imaging, actives raise or lower the signal. The method, boiled down:
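HepG2 human liver cells were exposed to compounds at 0.39–200 uM (10 concentrations, duplicate) in 0.5% v/v DMSO for 24 hr, then fixed and immunostained for phospho-histone H3 with Hoechst 33342. Mitotic arrest came from HCS fluorescent imaging, fitted bidirectionally against DMSO.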

Test [6] in a line: APR_HepG2_MitoMembPot_24hr: Apredica 24-hour HepG2 Assay for Mitochondrial Membrane Potential (AID 2282911). To be noted: imaging, actives raise or lower the signal. A digest of the protocol:
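HepG2, 24 hr dosing, 10 concentrations 0.39–200 uM, 0.5% DMSO final. Live-cell MitoTracker Red CMXRos 250 nM 30 min, then 3.7% formaldehyde fix. HCS fluorescence imaging, 20x; bidirectional fit vs DMSO baseline.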

A short description of test [7]: APR_HepG2_MitoMass_24hr: Apredica 24-hour HepG2 Assay for Mitochondrial Mass (AID 2282912). The note with it: high-content imaging, actives raise or lower the signal. A digest of the protocol:
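Human HepG2 liver cells were exposed for 24 hr to compounds at 0.39–200 uM (duplicates, 0.5% v/v DMSO final). They were stained live with 250 nM MitoTracker Red CMXRos for 30 min, fixed in 3.7% formaldehyde, and imaged by HCS fluorescence; signals were fitted bidirectionally against DMSO.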

A short description of test [8]: APR_HepG2_p53Act_24hr: Apredica 24-hour HepG2 Assay for p53 Activation (AID 2282913).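 Further: p53 protein immunofluorescence averaged per cell in HepG2 with Hoechst nuclei.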 To be noted: high-content imaging, actives raise or lower the signal. A digest of the protocol: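 Read-out: Cy5 immunofluorescence for p53 in fixed, permeabilized HepG2, imaged by HCS with Hoechst-defined nuclei. Dosing was 24 hr at 0.39–200 uM in 0.5% DMSO. Curves were fitted bidirectionally relative to DMSO.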

A short description of test [9]: APR_HepG2_CellCycleArrest_72hr: Apredica 72-hour HepG2 Assay for Cell Cycle Arrest (AID 2282914). To be noted: high-content imaging, actives raise or lower the signal. A digest of the protocol: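 HepG2, 72 hr exposure, 10-point 0.39–200 uM, duplicate, 0.5% DMSO final. Fix 3.7% formaldehyde 30 min RT, Triton X-100 0.5%, Hoechst 33342 2 ug/mL. ArrayScan 20x, six fields/well; DNA content per nucleus; bidirectional fit vs DMSO.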

Test [10] can be described thus: APR_HepG2_CellLoss_72hr: Apredica 72-hour HepG2 Assay for Cell Loss (AID 2282915). The note with it: high-content imaging. A digest of the protocol:
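HepG2 cells were exposed for 72 hr to compounds at 0.39–200 uM (ten concentrations, duplicate) in 0.5% v/v final DMSO. Nuclei were stained with Hoechst 33342 after 3.7% formaldehyde fixation, imaged at 20x, and counted; fits bidirectional versus DMSO.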

Test [11] is described as follows: APR_HepG2_P-H2AX_72hr: Apredica 72-hour HepG2 Assay for H2AX Phosphorylation (AID 2282916).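 Further: phospho-histone H2A.x immunostain intensity per cell marking DNA damage.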 To be noted: imaging, actives raise or lower the signal. The method, boiled down: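 HepG2 human liver cells were exposed for 72 hr to compounds at 0.39–200 uM (10 concentrations, duplicate per plate) in 0.5% v/v DMSO. Fixed, permeabilized cells were immunolabeled for phospho-histone H2A.x with Hoechst 33342 and imaged by HCS fluorescence; bidirectional fit versus DMSO.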

Test [12] can be described thus: APR_HepG2_MitoticArrest_72hr: Apredica 72-hour HepG2 Assay for Mitotic Arrest (AID 2282918). To be noted: high-content imaging, actives raise or lower the signal. The method, boiled down: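 HepG2, 72 hr exposure, 0.39–200 uM in duplicate, 0.5% v/v DMSO final. Formaldehyde-fixed, Triton-permeabilized, anti-phospho-histone H3/FITC plus Hoechst. ArrayScan imaging at 20x; curves fit bidirectionally against DMSO baseline.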

The nature of test [13]: APR_HepG2_MicrotubuleCSK_72hr: Apredica 72-hour HepG2 Assay for Microtubule CSK Stabilty (AID 2282919). The note with it: HepG2 microtubule cytoskeleton, high-content imaging, actives raise or lower the signal. A digest of the protocol: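 HepG2 human liver cells were dosed for 72 h at ten concentrations from 0.39 to 200 uM in duplicate (0.5% v/v DMSO final). Fixed, permeabilized cells were immunostained for alpha-tubulin (Cy5) with a Hoechst counterstain and imaged at 20x.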

The nature of test [14]: APR_HepG2_P-H2AX_24hr: Apredica 24-hour HepG2 Assay for H2AX Phosphorylation (AID 2282920). To be noted: high-content imaging, actives raise or lower the signal. The method, boiled down: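 HCS fluorescence imaging of phospho-H2A.x immunostain (with Hoechst 33342 nuclear counterstain) in HepG2 after 24 hr compound exposure; 10 concentrations, 0.39–200 uM, duplicate wells, 0.5% v/v DMSO. Gain or loss of signal fitted relative to DMSO baseline.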

A short description of test [15]: APR_HepG2_StressKinase_72hr: Apredica 72-hour HepG2 Assay for Stress Kinase (AID 2282921). To be noted: HepG2 stress kinase (phospho-c-Jun) imaging, actives raise or lower the signal. The method, boiled down:
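Cells were exposed for 72 h to ten concentrations (0.39–200 uM, duplicate) at 0.5% v/v DMSO final, then fixed with 3.7% formaldehyde, permeabilized and immunostained for phospho-c-Jun (Cy3 secondary) with Hoechst nuclear counterstain.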

Test [16] in a line: APR_HepG2_StressKinase_24hr: Apredica 24-hour HepG2 Assay for Stress Kinase (AID 2282922). The note with it: HepG2 stress kinase (phospho-c-Jun) imaging, actives raise or lower the signal. A digest of the protocol:
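HepG2 cells exposed 24 hr to compound at 0.39–200 uM (10 concentrations, duplicate), 0.5% v/v DMSO final. Fixed in 3.7% formaldehyde, permeabilized with Triton X-100, immunolabeled for phospho-c-Jun with Hoechst 33342; HCS fluorescence imaging, bidirectional fit versus DMSO.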

Test [17] is described as follows: APR_HepG2_NuclearSize_72hr: Apredica 72-hour HepG2 Assay for Nuclear Size (AID 2282925). To be noted: high-content imaging, actives raise or lower the signal. A digest of the protocol:
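HepG2 cells were exposed to compounds at ten concentrations from 0.39 to 200 uM (duplicate, 0.5% DMSO final) for 72 hr. After fixation in 3.7% formaldehyde, nuclei were stained with Hoechst 33342 (2 ug/mL) and imaged at 20x.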

Test [18] can be described thus: ATG_CRE_CIS: Attagene CIS-FACTORIAL HepG2 Assay for human cAMP Responsive Element (CRE) binding protein 3 (AID 2282926). To be noted: HepG2 CRE cis-reporter, Attagene multiplexed mRNA; actives raise or lower the signal. The method, boiled down: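 Endogenous CRE-binding activity in HepG2 is reported through a cis-regulated transfected reporter. Following a day of exposure, mRNA levels are determined by reverse transcription PCR and fluorescent fragment analysis; fits run in both directions versus DMSO.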

Test [19] deals with CCAAT/enhancer-binding protein beta (Homo sapiens) (UniProt P17676). The experiment in a line: ATG_C_EBP_CIS: Attagene CIS-FACTORIAL HepG2 Assay for human CCAAT/Enhancer Binding Protein (C/EBP) beta (AID 2282927). To be noted: HepG2 Attagene cis-factorial transcription factor reporter; actives raise or lower the signal. A digest of the protocol:
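RT-PCR/capillary electrophoresis fluorescence of reporter mRNA, 24 h post-dose, in HepG2 cells carrying transfected cis-promoter reporter units. Bidirectional curve fitting against DMSO baseline captures gain or loss of signal.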

Test [20] can be described thus: ACEA_ER_80hr: ACEA Biosciences xCELLigence Real-Time Cell Analysis on Estrogen Receptor Agonism for Proliferation (AID 2282667; active means hit-call score of the fitted dose curve at least 0.9, where 1 is the maximum). To be noted: T47D proliferation, impedance (xCELLigence), 80 h. The method, boiled down:
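Impedance readout (RT-CES) of T47D proliferation at 80 h post-dose; gain of signal vs DMSO baseline. Compounds: 8 conc, 1:4 serial, top 100 uM final, ≤0.5% DMSO; biological duplicate.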

“And” between values parts separate entries of the source, which are not always exact repeats. Equal entries are not always repeated. Results filed as inconclusive are left out. Some compounds were tested as several samples or in several runs, with calls that do not always agree. The source made the active and inactive calls. How the source made its calls, unless noted: active means hit-call score of the fitted dose curve at least 0.9, where 1 is the maximum; inactive means score below 0.9.

Broadly, the AC50 is the concentration giving half of the maximal activity seen.

Sequence of CCAAT/enhancer-binding protein beta (Homo sapiens) (P17676 whole entry, looked up): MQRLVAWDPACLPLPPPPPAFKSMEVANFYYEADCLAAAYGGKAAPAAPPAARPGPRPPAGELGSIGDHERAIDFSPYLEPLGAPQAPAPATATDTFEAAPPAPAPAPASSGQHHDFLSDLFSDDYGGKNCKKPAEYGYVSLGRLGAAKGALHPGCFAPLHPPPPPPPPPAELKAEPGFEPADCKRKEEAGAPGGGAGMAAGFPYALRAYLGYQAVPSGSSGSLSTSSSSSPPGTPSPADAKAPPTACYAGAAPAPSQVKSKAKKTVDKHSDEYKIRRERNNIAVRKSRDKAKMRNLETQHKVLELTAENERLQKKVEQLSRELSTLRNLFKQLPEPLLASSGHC

With `CCC(C)(C)c1ccc(O)c(C(C)(C)CC)c1`, the half-maximal activity concentration (AC50) was 28.1 µM (active) in [1]; 39.1 µM (active) in [2]; 40.5 µM (active) in test [3]; 32.3 µM (active) in [5]; 29.7 µM (active) in [6]; 32.1 µM (active) in [8]. The AC50 was 13.9 µM (active) in test [9], 37.4 µM (active) in test [10], 59.4 µM (active) in test [12] and 39.3 µM (active) in [14]. Further, the call in [4], in test [7], in test [11], in test [13], in [15] and in test [16] was inactive. Further, the compound was classed as inactive in test [17], in test [18] and in test [19].
In the case of `Oc1cccc2cccnc12`, the AC50 was 15.4 µM (active) in test [1]; 2.29 µM (active) in test [3]; 25.9 µM (active) in test [8]; 1.59 µM (active) in test [9]; 2.66 µM (active) in test [10]; 16.9 µM (active) in [11]. The AC50 was 5.23 µM (active) in test [12] and 18.8 µM (active) in test [15]. The result in test [2], in [4], in [5], in [6], in [7] and in test [13] was inactive. The result in test [14], in test [16], in [17], in test [18] and in test [19] was inactive.
Take `CC(C)(C)c1cc(O)ccc1O`: the outcome in test [1], in test [2], in [4], in test [5], in [8] and in test [9] was inactive. Besides, the result in test [11], in test [12], in test [13], in [14], in [15] and in [16] was inactive. Moreover, the AC50 is 125 µM (active) in [3]; 114 µM (active) in test [6]; 151 µM (active) in [7]; 144 µM (active) in test [10]; 110 µM (active) in test [17]; 151 µM (active) in [18]. Further, the half-maximal activity concentration (AC50) in test [19] was 79.7 µM (active).
As to `Cc1ccc2ccccc2c1C`, in test [20], the AC50 is 13.5 µM (active). Also, the outcome in test [19] was inactive.
Turning to `COc1cc(-c2ccc(N)c(OC)c2)ccc1N`, the half-maximal activity concentration (AC50) was 58.7 µM (active) in [1]; 26.9 µM (active) in test [3]; 28.8 µM (active) in test [5]; 12.7 µM (active) in test [6]; 13.8 µM (active) in test [9]; 56.5 µM (active) in test [10]. Also, the AC50 was 24.8 µM (active) in test [11]; 24.8 µM (active) in [12]; 42.1 µM (active) in test [13]; 50.8 µM (active) in [14]; 31 µM (active) and 29.3 µM (active) in test [18]; 14.8 µM (active) and 36.5 µM (active) in test [19]. In addition, the compound was called inactive in test [1], in test [2], in test [3], in [4], in test [5] and in test [6]. Moreover, the compound was called inactive in test [7], in test [8], in test [9], in [10], in [11] and in test [12]. For the same compound, the compound was called inactive in test [13], in test [14], in test [15], in test [16] and in test [17].

Source of the values: PubChem BioAssay (EPA / NIEHS).
